Experimental data published in PubChem BioAssay (NCATS).
Results filed as inconclusive are left out. Activity calls are given as the source filed them. Unless noted, the call rests on the fitted dose curve; in most records, active means well fitted curve in the direction sought with a large enough effect; inconclusive means small, poorly fitted or top-dose-only effect, or another doubt; inactive means no such curve, though single readings can be large; an effect the other way counts as inactive or inconclusive.

Tests used:
[1] = Cytometric Cell-Based qHTS for Inhibitors of the mTORC1 Signaling Pathway in MEF (Tsc2-/-, p53-/-) Cells (AID 2660);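 further: Tsc2 and p53 null MEFs carrying empty vector with compound for 24 h; percent of cells above a phospho-rpS6 to PI ratio cutoff in each well; series mostly up to about 38 µM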
How it was run: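 Immunofluorescence qHTS of rpS6 Ser235/236 phosphorylation: MEFs (Tsc2-/-, p53-/-) treated 24 h, 37 C, in DMEM + 10% FBS. Alexa-488 signal normalized to PI count, referenced to rapamycin (7.5 nM) and DMSO; PI cell number recorded for viability.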

[2] = High Content Imaging Cell-Based qHTS for Inhibitors of the mTORC1 Signaling Pathway in MEF (Tsc2-/-, p53-/-) Cells (AID 2666);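 further: percent of cells scored positive for phospho-rpS6 Ser235/236 immunostaining by imaging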
How it was run: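 MEF Tsc2-/- p53-/- (empty vector), DMEM/10% FBS; cpd 24 h 37 °C; PFA fix, Alexa-488 p-rpS6 S235/236 Ab, Hoechst; imaged; rapamycin-defined inhibition; % positive cells/well.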

[3] = High Content Imaging Cell-Based qHTS for Inhibitors of the mTORC1 Signaling Pathway in MEF Cells (AID 2667);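 further: Tsc2-/- p53-/- MEFs stably re-expressing wild-type Tsc2 exposed 24 h; series mostly up to about 38 µM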
How it was run: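 Read-out is the share of phospho-rpS6-positive cells per well, from Hoechst-normalized Alexa-488 Ser235/236 staining imaged on IN Cell. Cells: WT Tsc2-expressing Tsc2-/-, p53-/- MEFs exposed to compound for 24 hrs.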

[4] = Cytometry Cell-Based qHTS for Inhibitors of the mTORC1 Signaling Pathway in MEF cells (AID 2668);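 further: Tsc2-/- p53-/- mouse embryonic fibroblasts stably re-expressing wild-type Tsc2; percent cells positive for phospho-rpS6 Ser235/236 relative to propidium iodide stain; series mostly up to about 38 µM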
How it was run: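 Pathway inhibition in WT Tsc2-rescued Tsc2-/-, p53-/- MEFs is measured as the Alexa-488 phospho-rpS6 to propidium iodide intensity ratio after 24 hrs of compound at 37 degree Celsius. PI-stained cell number gives viability.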

[5] = Validation screen for inhibitors of Lassa infection (AID 463096; calls by dose curve)
[6] = Validation screen for small molecules that induce DNA re-replication in MCF 10A normal breast cells (AID 463097); further: nearly all actives have a fitted effect of over 60% in size
How it was run: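 DNA re-replication was detected as a rise in nuclei with elevated Hoechst fluorescence after a 48 hr compound exposure of MCF 10A cells at 37 C.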

[7] = target: Ubiquitin carboxyl-terminal hydrolase 2 (Homo sapiens) (UniProt O75604); experiment: qHTS Validation Assay for Inhibitors of Ubiquitin-specific Protease USP2a Using CHOP2 as the Reporter (AID 463106)
Ubiquitin carboxyl-terminal hydrolase 2 (Homo sapiens), sequence (O75604 whole entry, looked up): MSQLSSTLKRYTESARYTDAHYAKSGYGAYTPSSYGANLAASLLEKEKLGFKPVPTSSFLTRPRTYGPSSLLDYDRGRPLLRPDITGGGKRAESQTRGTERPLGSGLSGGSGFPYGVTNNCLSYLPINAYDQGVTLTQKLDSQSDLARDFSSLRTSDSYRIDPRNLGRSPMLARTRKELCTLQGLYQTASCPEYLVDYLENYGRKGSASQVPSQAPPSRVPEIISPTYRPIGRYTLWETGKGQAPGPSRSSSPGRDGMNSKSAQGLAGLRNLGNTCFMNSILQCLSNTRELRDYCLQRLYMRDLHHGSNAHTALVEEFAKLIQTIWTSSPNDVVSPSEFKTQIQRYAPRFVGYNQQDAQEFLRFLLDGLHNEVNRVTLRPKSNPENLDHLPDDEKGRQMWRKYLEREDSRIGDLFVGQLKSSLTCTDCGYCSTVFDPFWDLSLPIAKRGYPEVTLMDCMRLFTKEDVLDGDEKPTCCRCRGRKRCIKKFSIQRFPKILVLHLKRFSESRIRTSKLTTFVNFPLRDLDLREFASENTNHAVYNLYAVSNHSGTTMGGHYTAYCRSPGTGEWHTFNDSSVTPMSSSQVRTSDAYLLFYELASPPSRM
How it was run: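 Fluorescence read-out at Ex 485nm/Em 531nm after 60min RT, following addition of 25nM Ub-CHOP2 plus 25nM reporter substrate to USP2 core (10nM) pretreated 30min with compound. Data normalized to NEM full inhibition; concentration-response curves fitted.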

[8] = target: DNA polymerase III PolC-type (Bacillus subtilis (strain 168)) (UniProt P13267); experiment: qHTS Validation Assay for the Inhibitors of DNA Replication in Gram-Positive Bacteria (AID 485295);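 further: reconstituted holoenzyme with PolC plus beta clamp SSB and primase; PicoGreen fluorescence of double-stranded DNA made on primed circular M13 template; series mostly up to about 57 µM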
DNA polymerase III PolC-type (Bacillus subtilis (strain 168)), sequence (P13267 whole entry, looked up): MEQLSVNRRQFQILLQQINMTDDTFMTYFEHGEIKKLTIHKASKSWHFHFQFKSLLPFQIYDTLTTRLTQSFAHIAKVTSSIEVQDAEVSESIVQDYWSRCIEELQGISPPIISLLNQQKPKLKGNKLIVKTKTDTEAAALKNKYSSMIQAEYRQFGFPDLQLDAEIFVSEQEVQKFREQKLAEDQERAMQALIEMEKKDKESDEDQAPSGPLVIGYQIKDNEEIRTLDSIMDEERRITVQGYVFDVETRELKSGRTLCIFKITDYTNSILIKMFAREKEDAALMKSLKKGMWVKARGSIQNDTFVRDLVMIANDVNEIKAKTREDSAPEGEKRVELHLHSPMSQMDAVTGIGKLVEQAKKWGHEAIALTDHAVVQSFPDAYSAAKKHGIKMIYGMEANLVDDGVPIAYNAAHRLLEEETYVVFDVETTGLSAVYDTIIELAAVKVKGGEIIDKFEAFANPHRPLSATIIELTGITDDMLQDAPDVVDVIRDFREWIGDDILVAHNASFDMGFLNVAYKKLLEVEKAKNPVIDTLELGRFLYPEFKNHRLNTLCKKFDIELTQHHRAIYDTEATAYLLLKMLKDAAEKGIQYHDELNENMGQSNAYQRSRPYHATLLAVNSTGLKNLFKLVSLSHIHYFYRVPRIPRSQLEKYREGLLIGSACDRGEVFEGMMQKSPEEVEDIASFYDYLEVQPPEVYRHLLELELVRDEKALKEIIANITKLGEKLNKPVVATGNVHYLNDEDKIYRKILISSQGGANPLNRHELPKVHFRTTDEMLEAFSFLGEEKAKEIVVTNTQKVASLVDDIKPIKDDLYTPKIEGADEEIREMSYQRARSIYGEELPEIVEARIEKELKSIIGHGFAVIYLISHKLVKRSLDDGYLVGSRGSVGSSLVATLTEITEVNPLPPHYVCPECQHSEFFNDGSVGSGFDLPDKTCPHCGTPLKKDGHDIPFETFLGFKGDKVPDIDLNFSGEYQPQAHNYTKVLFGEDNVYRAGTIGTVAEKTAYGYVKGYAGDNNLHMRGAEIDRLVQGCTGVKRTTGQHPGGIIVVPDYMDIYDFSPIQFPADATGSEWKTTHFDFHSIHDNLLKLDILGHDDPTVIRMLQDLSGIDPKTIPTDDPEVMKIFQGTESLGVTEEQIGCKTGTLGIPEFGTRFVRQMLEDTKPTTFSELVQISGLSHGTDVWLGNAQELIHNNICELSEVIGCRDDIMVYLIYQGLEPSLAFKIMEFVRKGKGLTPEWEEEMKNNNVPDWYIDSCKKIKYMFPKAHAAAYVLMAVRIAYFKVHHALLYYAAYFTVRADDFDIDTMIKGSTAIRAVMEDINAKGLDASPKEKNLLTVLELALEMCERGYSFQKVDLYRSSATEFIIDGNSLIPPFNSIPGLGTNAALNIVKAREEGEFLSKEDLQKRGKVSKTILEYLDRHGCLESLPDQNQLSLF
How it was run: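 Primed replication of single-stranded M13Gori by a four-protein B. subtilis holoenzyme is measured at room temperature. Double-stranded product is quantified by PicoGreen fluorescence after an EDTA stop; inhibition is scaled between DMSO and EDTA controls.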

[9] = qHTS Validation Assay to Find Inhibitors of Chronic Active B-Cell Receptor Signaling (AID 485345; active means well fitted curve in the direction sought with a large enough effect in the main read-out, with a control signal flat, not every such curve was filed as active)
How it was run: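 TMD8 ABC-DLBCL cells stably carrying doxycycline-inducible IkappaBalpha–green luciferase fusion plus unfused red luciferase; compounds 46 uM to 3 nM, 4 h at 37C with doxycycline. Corrected green/red luminescence ratio normalized to 10 uM MG-132 and basal cell wells; curves fitted.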

[10] = target: Beta-2 adrenergic receptor (Homo sapiens) (UniProt P07550); experiment: qHTS validation assay of beta-arrestin-biased ligands of beta2-adrenergic receptor (AID 485366)
Beta-2 adrenergic receptor (Homo sapiens), sequence (P07550 whole entry, looked up): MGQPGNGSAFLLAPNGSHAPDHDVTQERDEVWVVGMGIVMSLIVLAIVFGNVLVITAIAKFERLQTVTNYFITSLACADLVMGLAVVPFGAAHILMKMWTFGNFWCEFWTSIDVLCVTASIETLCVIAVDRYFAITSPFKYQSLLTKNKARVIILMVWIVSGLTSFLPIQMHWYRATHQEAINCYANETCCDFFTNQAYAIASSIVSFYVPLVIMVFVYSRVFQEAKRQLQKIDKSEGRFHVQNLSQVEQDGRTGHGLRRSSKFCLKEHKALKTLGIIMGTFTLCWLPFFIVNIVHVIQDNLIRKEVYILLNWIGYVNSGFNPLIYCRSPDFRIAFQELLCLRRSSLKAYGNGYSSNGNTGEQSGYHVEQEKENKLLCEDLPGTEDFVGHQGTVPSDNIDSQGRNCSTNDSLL
How it was run: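 Agonism was measured as beta-arrestin recruitment to recombinant beta2-AR, releasing tTA to drive luciferase. Cells were exposed for 18 hr at 37 degrees C to a series up to 46 microM. %Activity from corrected luminescence gave concentration-response curves.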

[11] = target: ATP-dependent 6-phosphofructokinase (Trypanosoma brucei brucei) (UniProt O15648); experiment: qHTS Validation Assay to Find Inhibitors of T. brucei phosphofructokinase (AID 485368)
ATP-dependent 6-phosphofructokinase (Trypanosoma brucei brucei), sequence (O15648 whole entry, looked up): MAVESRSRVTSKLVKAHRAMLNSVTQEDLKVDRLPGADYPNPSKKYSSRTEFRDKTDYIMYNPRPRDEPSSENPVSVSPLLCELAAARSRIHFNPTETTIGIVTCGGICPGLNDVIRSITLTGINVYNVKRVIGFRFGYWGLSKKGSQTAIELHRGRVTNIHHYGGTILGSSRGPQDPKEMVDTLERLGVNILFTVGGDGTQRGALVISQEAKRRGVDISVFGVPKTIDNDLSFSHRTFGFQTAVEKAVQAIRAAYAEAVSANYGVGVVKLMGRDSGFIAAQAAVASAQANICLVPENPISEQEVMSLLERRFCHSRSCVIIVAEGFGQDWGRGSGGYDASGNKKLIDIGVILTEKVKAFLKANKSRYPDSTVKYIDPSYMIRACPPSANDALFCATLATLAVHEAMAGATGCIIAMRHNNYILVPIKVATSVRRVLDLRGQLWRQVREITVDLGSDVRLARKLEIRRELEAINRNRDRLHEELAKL
How it was run: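 ADP-Glo luminescence, two-step: residual ATP depleted, then ADP converted to ATP for luciferase. Enzyme 1.25 nM, F6P 0.5 mM, ATP 0.1 mM, pH 8.0 TEA buffer, 45 min RT. Curves fitted and classed by quality and efficacy.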

[12] = Quantitative high throughput screen for delayed death inhibitors of the malarial parasite plastid, 96 hour incubation (AID 488745); further: series mostly up to about 29 µM; nearly all actives have a fitted effect of over 70% in size
How it was run: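 Two-generation (96 h) exposure of luciferase-reporter P. falciparum in erythrocytes, 2% hematocrit, 0.1% parasitemia final, 37 C, 5% CO2, RPMI 1640 with 0.5% Albumax. Growth inhibition scored by reduced luminescence.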

[13] = Quantitative high throughput screen for delayed death inhibitors of the malarial parasite plastid, 48 hour incubation (AID 488752); further: nearly all actives have a fitted effect of over 65% in size
How it was run: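 Cultures: infected erythrocytes at final 2% hematocrit and 0.1% parasitemia in Albumax-supplemented RPMI. Parasites express integrated firefly luciferase. Incubation with compound lasts 48 h before luminescent detection of remaining reporter activity.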

[14] = target: Thioredoxin reductase 1, cytoplasmic (Rattus norvegicus) (UniProt O89049); experiment: qHTS Assay for Substrates of Mammalian Selenoprotein Thioredoxin Reductase 1 (TrxR1) (AID 488772);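 further: series mostly up to about 57 µM; a drop in NADPH fluorescence below the no-compound background marks a TrxR1 substrate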
Thioredoxin reductase 1, cytoplasmic (Rattus norvegicus), sequence (O89049 whole entry, looked up): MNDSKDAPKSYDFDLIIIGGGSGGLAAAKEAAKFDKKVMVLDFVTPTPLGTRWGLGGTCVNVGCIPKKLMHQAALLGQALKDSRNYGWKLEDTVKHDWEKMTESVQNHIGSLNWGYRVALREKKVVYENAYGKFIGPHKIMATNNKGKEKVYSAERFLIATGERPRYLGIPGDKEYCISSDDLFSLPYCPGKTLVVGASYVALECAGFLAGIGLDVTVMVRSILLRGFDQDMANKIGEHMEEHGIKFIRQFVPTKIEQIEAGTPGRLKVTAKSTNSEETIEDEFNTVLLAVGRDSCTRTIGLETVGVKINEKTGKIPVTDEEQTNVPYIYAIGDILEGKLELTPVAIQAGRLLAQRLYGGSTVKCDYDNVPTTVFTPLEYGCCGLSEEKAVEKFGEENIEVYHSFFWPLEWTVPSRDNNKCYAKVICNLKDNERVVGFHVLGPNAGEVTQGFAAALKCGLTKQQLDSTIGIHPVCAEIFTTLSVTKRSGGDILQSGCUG
How it was run: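 In this dual-purpose format, potential substrates are identified from the first fluorescence read after selenite addition, not from the 8-minute delta. Rat enzyme is preincubated with NADPH and then with compound at ~22 deg C.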

[15] = target: Flap endonuclease 1 (Homo sapiens) (UniProt P39748); experiment: qHTS Validation Assay for the Inhibitors of Human Flap endonuclease 1 (FEN1) (AID 488816)
Flap endonuclease 1 (Homo sapiens), sequence (P39748 whole entry, looked up): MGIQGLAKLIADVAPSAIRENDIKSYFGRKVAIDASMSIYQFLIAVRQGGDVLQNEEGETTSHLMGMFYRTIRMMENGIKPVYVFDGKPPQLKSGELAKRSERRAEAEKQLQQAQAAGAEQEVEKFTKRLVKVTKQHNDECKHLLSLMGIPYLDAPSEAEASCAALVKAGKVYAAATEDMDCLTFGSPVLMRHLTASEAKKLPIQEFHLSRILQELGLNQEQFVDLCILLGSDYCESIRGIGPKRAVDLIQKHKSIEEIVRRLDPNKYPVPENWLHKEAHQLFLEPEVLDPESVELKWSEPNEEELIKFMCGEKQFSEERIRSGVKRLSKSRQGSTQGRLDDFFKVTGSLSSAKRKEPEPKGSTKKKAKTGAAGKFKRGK
How it was run: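 Enzyme reagent 10 nM; cpds pinned; 15 min RT preinc.; substrate 50 nM final; reads t=0 and 15 min; no-enzyme buffer wells as neg. control; normalized data, 4-parameter Hill fit.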

[16] = target: Tumor susceptibility gene 101 protein (Homo sapiens) (UniProt Q99816); experiment: qHTS Validation Assay for Iinhibitors of HIV-1 Budding by Blocking the Interaction of PTAP/TSG101 (AID 485342; calls by dose curve)
How it was run: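 Fluorescence anisotropy measured PTAP-Tsg101 interaction. Final concentrations were 10 uM protein domain and 50 nM labeled peptide, equilibrated 20 min at room temperature.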

[17] = target: Thioredoxin reductase 1, cytoplasmic (Rattus norvegicus) (UniProt O89049); experiment: qHTS Assay for Inhibitors of Mammalian Selenoprotein Thioredoxin Reductase 1 (TrxR1) (AID 488773); details: Potency: inhibition;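 further: drop in NADPH fluorescence over an 8 min run after selenite addition; series mostly up to about 57 µM; nearly all actives have a fitted effect of over 40% in size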
How it was run: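 Inhibition is scored from the loss of NADPH fluorescence between first and last reads of an 8-min kinetic run. Selenite (400 uM) was the substrate, added after 15 min compound preincubation at room temperature.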

[18] = target: M-phase phosphoprotein 8 (Homo sapiens) (UniProt Q99549); experiment: qHTS Validation Assay for Inhibitors for MPP8 Chromodomain Interactions with Methylated Histone Tails (AID 488949);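 further: AlphaScreen signal from MPP8 chromodomain bound to biotinylated H3K9me3 peptide; top concentration of the series differs between compounds; nearly all actives have a fitted effect of over 55% in size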
M-phase phosphoprotein 8 (Homo sapiens), sequence (Q99549 whole entry, looked up): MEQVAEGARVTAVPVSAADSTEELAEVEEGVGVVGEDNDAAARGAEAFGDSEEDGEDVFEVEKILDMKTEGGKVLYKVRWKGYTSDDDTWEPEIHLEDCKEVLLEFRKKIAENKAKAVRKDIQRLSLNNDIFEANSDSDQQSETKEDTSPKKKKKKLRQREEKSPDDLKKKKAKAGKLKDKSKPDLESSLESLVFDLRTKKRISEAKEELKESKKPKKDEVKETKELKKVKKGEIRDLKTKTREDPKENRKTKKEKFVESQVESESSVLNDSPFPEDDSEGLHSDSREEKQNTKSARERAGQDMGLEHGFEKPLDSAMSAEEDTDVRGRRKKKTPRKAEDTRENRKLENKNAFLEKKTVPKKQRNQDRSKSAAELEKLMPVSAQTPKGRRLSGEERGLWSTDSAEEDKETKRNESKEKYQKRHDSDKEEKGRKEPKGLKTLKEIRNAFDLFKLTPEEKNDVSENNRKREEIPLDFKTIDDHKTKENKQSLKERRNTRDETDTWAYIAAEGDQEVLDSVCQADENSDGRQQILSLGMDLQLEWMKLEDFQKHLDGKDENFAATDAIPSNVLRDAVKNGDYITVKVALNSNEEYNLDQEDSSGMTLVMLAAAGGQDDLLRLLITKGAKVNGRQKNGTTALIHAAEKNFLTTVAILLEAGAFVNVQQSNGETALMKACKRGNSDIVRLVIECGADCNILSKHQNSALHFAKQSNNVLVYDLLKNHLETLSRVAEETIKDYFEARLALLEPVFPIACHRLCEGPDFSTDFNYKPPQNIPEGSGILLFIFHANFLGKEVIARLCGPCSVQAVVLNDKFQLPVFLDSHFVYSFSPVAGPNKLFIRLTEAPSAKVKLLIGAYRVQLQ
How it was run: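 Disruption of the preformed MPP8–trimethyl-H3K9 peptide complex (both 50 nM, 30 min, RT) is measured after 30 min compound exposure, using AlphaScreen proximity beads; aurintricarboxylic acid titration serves as plate control.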

Measured: Potency

CCCN1CC[C@@H]2c3cc(O)ccc3CC[C@@H]21
inactive: [1] | [2] | [3] | [4] | [5] | [6] | [7] | [8] | [9] | [10] | [11] | [12] | [13] | [14] | [15]

CCOC(=O)c1ncn2c1[C@@H]1CCCN1C(=O)c1cc(OC)ccc1-2
inactive: [1] | [2] | [3] | [4] | [5] | [7] | [8] | [16] | [9] | [10] | [11] | [12] | [13] | [17] | [15] | [18]

CCCN(CCC)C1CCc2cccc(O)c2C1 (stereo not given)
inactive: [1] | [2] | [3] | [4] | [5] | [6] | [7] | [8] | [16] | [9] | [10] | [13] | [14] | [17] | [15]

CCS(=O)(=O)Nc1cccc(C(=C2CCCCC2)c2cnc[nH]2)c1
inactive: [1] | [2] | [3] | [4] | [5] | [6] | [7] | [8] | [9] | [10] | [11] | [14] | [17] | [18]
